Test results from PubChem BioAssay (NCATS).
Results filed as inconclusive are left out. Values without a mark were called inactive. Calls of active or inactive are those of the source. Calls follow the shape of the dose curve; as a rule, active = well fitted curve in the direction sought with a large enough effect; inconclusive = small, poorly fitted or top-dose-only effect, or another doubt; inactive = no such curve, though single readings can be large; an effect the other way counts as inactive or inconclusive.

Assay: Quantitative highthroughput screen to assess conditional lethalithy of P12 Ichikawa cells grown in RPMI1640 with untreated serum (RPMI+s) (AID 1963881)
Settings: ATP luminescence, 48 h; Potency: viability; series mostly up to 45.8 µM; viability: at the top concentration
Procedure, shortened: (§1)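 Each medium arm—HPLM with 10% dialyzed FBS, or RPMI1640 with 5 mM glucose and 10% untreated or dialyzed FBS—was screened against an 11-point, 3-fold compound titration for 48 h at 37 °C, with CellTiter-Glo luminescence as endpoint.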
Also: nearly all actives have a fitted effect of over 35% in size.
Potency is read from the fitted curve at half-maximal effect.

Structure (SMILES)	Potency
Cc1cn2c(-c3cn[nH]c3)cnc2c(Nc2ccc(C(=O)N3CCNCC3)cc2F)n1	18.7 µM (active)
CN1CCN(CCCN2c3ccccc3Sc3ccc(Cl)cc32)CC1	8.33 µM (active)
C[C@@H](Oc1cc(-c2cnn(C3CCNCC3)c2)cnc1N)c1c(Cl)ccc(F)c1Cl	16.6 µM (active)
CCOC(=O)N1CCN([N+]([O-])=NOc2ccc([N+](=O)[O-])cc2[N+](=O)[O-])CC1	23.5 µM (active)
Fc1ccc([C@@H]2CCNC[C@H]2COc2ccc3c(c2)OCO3)cc1	14.8 µM (active)

Assay: Quantitative highthroughput screen to assess conditional lethalithy of SEM cells grown in Human Plasma-Like Medium with dialyzed fetal bovine serum (HPLM+ds) (AID 1963882)
Settings: SEM B-ALL cells in HPLM+ds, CellTiter-Glo viability, 48 h; series mostly up to 45.8 µM; viability: at the top concentration
Procedure, shortened: as §1

Structure (SMILES)	viability	Potency
Cc1cc(=O)c2c(O)c3c(O)cc(=O)c4c3c3c(cc(O)c1c23)C(C)(C)C=4O	80.8%	–
Cc1cn2c(-c3cn[nH]c3)cnc2c(Nc2ccc(C(=O)N3CCNCC3)cc2F)n1	–	13.2 µM (active)
COc1cc2nc(-c3cc(F)ccc3O)nc(N[C@@H]3CNC[C@@H]3C(C)(C)O)c2cc1OC	–	0.332 µM (active)
CO[C@H]1C[C@@H]2CC[C@@H](C)[C@@](O)(O2)C(=O)C(=O)N2CCCC[C@@H]2C(=O)O[C@H]([C@H](C)C[C@@H]2CC[C@H](OCCO)[C@H](OC)C2)CC(=O)[C@H](C)C=C(C)[C@@H](O)[C@@H](OC)C(=O)[C@H](C)C[C@H](C)C=CC=CC=C1C	–	0.59 µM (active)
CN(C)CCOc1ccc(C(=C(CCCl)c2ccccc2)c2ccccc2)cc1	–	5.9 µM (active)
NC(=O)c1cnc(N[C@@H]2CCCC[C@@H]2N)nc1Nc1cccc(-n2nccn2)c1	–	11.7 µM (active)
O=C(CCCN1CCN(c2ccc(F)cc2)CC1)NC1c2ccccc2CSc2ccccc21 (configuration not stated)	88.3%	–
Cc1ccc(NC(=O)Nc2cc(C(F)(F)F)ccc2F)cc1Nc1ccc2c(c1)NC(=O)C2=Cc1ccc[nH]1	–	18.7 µM (active)
CS(=O)(=O)Oc1ccc2c(NC(N)=O)c(C(=O)c3ccc(Cl)cc3Cl)oc2c1	102%	–
CO[C@H]1/C=C\O[C@@]2(C)Oc3c(C)c(O)c4c(O)c(c5c(nc6cc(C)ccn65)c4c3C2=O)NC(=O)C(C)=CC=C[C@H](C)[C@H](O)[C@@H](C)[C@@H](O)[C@@H](C)[C@H](OC(C)=O)[C@H]1C	–	18.7 µM (active)
Fc1ccc([C@@H]2CCNC[C@H]2COc2ccc3c(c2)OCO3)cc1	–	14.8 µM (active)
CC(C)=CCCC(C)=CCCC(C)=CCSc1ccccc1C(=O)O	–	6.62 µM (active)
